# Experimental data from PMC7862700, “An all-to-all approach to the identification of sequence-specific readers for epigenetic DNA modifications on cytosine”.
# Experiments:
# Experiment in all cases: DAPPL (digital affinity profiling via proximity ligation, sequencing); 10 mM Tris-HCl pH 7.5, 50 mM NaCl, 1 mM DTT, 4% glycerol, room temperature, 30 min; GST-TFs on glutathione beads, 16-mer random dsDNA library, 0.1% formaldehyde crosslink after washing; high values mean tight binding
# FEV = molecular target: T1, FEV (Homo sapiens, UniProt Q99581 1-238); settings: protein: recombinant; tags: N-terminal GST; dsDNA, one strand shown
# T1 sequence: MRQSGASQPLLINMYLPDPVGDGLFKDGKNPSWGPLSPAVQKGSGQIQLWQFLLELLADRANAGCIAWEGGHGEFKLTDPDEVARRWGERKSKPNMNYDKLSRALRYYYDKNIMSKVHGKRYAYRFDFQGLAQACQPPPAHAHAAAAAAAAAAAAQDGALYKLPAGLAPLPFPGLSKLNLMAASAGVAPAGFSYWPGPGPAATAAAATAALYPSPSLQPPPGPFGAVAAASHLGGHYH
# Outline: (§1)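 Yeast served to express human transcription factors as GST fusions, which were then captured on glutathione beads and labelled with DNA barcodes. Pooled with a tag-only sample, they were incubated with 200 nmole of a 16-mer random double-stranded DNA library for 30 min at room temperature in Tris/NaCl/DTT/glycerol buffer, washed, crosslinked with 0.1% formaldehyde, ligated by proximity, amplified by PCR and sequenced. Dividing each hexamer's read frequency for a factor by its frequency for the tag-only sample gives the binding signal.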
# ETV5 = ETV5 (Homo sapiens, UniProt P41161 1-510); settings: protein: recombinant; tags: N-terminal GST; dsDNA, one strand shown
# Outline: as §1
# HSF1 = HSF1 (Homo sapiens, UniProt Q00613 1-529); settings: protein: recombinant; tags: N-terminal GST; chain copies: 3; dsDNA, one strand shown
# Outline: as §1
# SPIC = molecular target: T2, SPIC (Homo sapiens, UniProt Q8N5J4 1-248); settings: protein: recombinant; tags: N-terminal GST; dsDNA, one strand shown
# T2 sequence: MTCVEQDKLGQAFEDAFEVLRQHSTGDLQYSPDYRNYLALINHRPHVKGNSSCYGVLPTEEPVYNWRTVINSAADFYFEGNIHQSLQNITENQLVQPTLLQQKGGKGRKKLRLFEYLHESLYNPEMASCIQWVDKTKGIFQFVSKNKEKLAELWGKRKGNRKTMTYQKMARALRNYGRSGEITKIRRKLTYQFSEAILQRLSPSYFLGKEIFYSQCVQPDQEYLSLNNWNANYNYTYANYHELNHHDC
# Outline: as §1
# ELF4 = ELF4 (Homo sapiens, UniProt Q99607 1-663); settings: protein: recombinant; tags: N-terminal GST; dsDNA, one strand shown
# Outline: as §1
# ELK4 = molecular target: T3, ELK4 (Homo sapiens, UniProt P28324-2 1-405); settings: protein: recombinant; tags: N-terminal GST; dsDNA, one strand shown
# T3 sequence: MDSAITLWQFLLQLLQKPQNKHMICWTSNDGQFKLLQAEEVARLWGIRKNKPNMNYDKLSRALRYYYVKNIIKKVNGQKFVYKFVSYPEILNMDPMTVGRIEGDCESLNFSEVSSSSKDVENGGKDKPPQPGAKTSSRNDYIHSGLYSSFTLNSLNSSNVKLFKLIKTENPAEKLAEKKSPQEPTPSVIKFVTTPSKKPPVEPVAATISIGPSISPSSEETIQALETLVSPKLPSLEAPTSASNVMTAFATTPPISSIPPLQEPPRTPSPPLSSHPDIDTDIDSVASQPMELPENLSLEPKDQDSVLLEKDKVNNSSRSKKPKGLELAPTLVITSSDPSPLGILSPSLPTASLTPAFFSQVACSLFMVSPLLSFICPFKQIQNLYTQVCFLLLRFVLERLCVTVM
# Outline: as §1
# ETV2 = molecular target: T4, ETV2 (Homo sapiens, UniProt O00321 1-342); settings: protein: recombinant; tags: N-terminal GST; dsDNA, one strand shown
# T4 sequence: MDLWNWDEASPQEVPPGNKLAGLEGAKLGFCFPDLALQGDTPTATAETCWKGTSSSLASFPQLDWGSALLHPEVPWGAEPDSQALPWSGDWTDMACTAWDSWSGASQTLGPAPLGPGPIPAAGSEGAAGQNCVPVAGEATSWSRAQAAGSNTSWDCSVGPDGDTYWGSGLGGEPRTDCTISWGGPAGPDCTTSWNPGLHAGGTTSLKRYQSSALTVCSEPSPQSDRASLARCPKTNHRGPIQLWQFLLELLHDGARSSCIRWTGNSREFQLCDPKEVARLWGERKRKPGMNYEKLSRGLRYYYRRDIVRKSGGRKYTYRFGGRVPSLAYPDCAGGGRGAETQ
# Outline: as §1
# ELF3 = molecular target: T5, ELF3 (Homo sapiens, UniProt P78545 1-371); settings: protein: recombinant; tags: N-terminal GST; dsDNA, one strand shown
# T5 sequence: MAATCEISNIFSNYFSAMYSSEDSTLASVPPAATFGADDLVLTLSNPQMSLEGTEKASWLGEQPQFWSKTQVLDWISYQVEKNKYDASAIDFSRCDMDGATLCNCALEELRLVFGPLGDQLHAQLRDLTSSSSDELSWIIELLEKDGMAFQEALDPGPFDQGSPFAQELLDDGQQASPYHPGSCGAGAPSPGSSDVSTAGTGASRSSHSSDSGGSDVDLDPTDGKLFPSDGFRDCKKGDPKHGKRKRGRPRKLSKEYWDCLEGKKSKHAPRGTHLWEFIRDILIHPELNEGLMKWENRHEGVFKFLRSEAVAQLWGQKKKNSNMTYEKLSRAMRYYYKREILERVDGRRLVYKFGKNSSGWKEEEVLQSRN
# Outline: as §1
# CRX = CRX (Homo sapiens, UniProt O43186 1-299); settings: protein: recombinant; tags: N-terminal GST; dsDNA, one strand shown
# Outline: as §1
# ETV1 = ETV1 (Homo sapiens, UniProt P50549 1-477); settings: protein: recombinant; tags: N-terminal GST; dsDNA, one strand shown
# Outline: as §1
# ERF = molecular target: T6, ERF (Homo sapiens, UniProt P50548 1-548); settings: protein: recombinant; tags: N-terminal GST; dsDNA, one strand shown
# T6 sequence: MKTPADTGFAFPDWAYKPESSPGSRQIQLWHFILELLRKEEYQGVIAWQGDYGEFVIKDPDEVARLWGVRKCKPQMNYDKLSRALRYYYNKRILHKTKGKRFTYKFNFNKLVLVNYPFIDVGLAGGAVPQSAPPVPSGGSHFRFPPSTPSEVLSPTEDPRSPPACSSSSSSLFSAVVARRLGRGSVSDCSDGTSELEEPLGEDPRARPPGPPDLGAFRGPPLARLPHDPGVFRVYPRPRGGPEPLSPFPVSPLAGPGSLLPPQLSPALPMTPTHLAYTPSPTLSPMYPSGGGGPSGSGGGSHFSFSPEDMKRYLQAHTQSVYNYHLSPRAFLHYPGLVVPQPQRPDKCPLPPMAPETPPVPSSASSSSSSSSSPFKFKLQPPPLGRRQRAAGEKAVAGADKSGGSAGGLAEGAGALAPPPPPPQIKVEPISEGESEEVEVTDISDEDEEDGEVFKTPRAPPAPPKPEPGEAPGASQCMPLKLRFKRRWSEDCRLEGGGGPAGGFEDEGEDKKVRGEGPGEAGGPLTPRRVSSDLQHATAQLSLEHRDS
# Outline: as §1
# ETV3L = molecular target: T7, ETV3L (Homo sapiens, UniProt Q6ZN32 1-361); settings: protein: recombinant; tags: N-terminal GST; dsDNA, one strand shown
# T7 sequence: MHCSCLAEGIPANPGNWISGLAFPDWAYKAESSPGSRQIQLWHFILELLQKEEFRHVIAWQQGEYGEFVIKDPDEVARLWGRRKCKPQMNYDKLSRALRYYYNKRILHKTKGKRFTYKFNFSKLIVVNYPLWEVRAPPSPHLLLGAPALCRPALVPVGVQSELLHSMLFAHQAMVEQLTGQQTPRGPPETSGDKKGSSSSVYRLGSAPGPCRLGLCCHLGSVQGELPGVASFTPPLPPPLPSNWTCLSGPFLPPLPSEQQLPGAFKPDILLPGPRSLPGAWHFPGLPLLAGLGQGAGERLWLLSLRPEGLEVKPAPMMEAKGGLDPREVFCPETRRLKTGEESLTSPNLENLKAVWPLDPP
# Outline: as §1
# ETS2 = molecular target: T8, ETS2 (Homo sapiens, UniProt P15036 1-469); settings: protein: recombinant; tags: N-terminal GST; dsDNA, one strand shown
# T8 sequence: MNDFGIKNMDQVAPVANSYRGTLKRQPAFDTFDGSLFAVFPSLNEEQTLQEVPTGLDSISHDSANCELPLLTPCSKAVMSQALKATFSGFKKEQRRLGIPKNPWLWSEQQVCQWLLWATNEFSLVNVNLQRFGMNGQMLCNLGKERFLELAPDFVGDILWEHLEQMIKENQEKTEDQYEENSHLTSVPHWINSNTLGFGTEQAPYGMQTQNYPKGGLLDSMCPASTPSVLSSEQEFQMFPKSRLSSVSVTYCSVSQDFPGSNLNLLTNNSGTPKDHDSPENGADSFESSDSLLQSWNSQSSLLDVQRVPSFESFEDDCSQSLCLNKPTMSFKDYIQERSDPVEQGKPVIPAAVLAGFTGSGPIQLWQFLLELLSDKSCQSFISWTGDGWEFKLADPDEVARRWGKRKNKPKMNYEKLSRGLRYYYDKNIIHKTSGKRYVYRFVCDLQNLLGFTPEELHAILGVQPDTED
# Outline: as §1
# SPDEF = molecular target: T9, SPDEF (Homo sapiens, UniProt O95238 1-335); settings: protein: recombinant; tags: N-terminal GST; dsDNA, one strand shown
# T9 sequence: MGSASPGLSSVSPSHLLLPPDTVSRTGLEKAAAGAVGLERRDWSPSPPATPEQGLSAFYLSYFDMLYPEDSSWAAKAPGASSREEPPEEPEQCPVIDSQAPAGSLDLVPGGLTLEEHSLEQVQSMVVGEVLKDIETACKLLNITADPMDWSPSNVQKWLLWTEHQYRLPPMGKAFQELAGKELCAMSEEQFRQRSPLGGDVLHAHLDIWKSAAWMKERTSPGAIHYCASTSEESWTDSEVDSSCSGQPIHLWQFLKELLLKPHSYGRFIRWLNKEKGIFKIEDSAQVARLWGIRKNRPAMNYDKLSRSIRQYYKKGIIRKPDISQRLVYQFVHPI
# Outline: as §1
# ETV7 = molecular target: T10, ETV7 (Homo sapiens, UniProt Q9Y603 1-341); settings: protein: recombinant; tags: N-terminal GST; dsDNA, one strand shown
# T10 sequence: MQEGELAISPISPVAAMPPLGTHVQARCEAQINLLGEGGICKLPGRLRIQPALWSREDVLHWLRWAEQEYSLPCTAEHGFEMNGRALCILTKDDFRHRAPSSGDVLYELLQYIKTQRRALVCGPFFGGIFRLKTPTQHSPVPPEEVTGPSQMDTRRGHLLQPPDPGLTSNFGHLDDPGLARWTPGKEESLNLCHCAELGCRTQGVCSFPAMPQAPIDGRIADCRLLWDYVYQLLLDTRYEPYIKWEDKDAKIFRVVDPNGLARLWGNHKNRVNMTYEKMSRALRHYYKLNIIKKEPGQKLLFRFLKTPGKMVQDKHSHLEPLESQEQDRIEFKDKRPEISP
# Outline: as §1
# ELF5 = molecular target: T11, ELF5 (Homo sapiens, UniProt Q9UKW6-2 1-255); settings: protein: recombinant; tags: N-terminal GST; dsDNA, one strand shown
# T11 sequence: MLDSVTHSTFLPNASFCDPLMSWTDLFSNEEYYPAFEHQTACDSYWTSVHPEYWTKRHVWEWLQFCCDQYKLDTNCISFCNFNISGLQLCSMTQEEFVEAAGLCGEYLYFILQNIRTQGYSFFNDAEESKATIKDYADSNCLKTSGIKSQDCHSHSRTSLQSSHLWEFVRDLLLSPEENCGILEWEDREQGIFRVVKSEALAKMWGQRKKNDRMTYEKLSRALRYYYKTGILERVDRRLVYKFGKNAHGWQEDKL
# Outline: as §1
# ETV3 = molecular target: T12, ETV3 (Homo sapiens, UniProt P41162-2 1-143); settings: protein: recombinant; tags: N-terminal GST; dsDNA, one strand shown
# T12 sequence: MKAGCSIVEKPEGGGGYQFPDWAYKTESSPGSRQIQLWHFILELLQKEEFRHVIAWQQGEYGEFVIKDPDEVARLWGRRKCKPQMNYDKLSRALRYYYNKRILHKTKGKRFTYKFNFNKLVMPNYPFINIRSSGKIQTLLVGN
# Outline: as §1
# ETV6 = ETV6 (Homo sapiens, UniProt P41212 1-452); settings: protein: recombinant; tags: N-terminal GST; dsDNA, one strand shown
# Outline: as §1
# HSF1, sequence (Q00613 whole entry): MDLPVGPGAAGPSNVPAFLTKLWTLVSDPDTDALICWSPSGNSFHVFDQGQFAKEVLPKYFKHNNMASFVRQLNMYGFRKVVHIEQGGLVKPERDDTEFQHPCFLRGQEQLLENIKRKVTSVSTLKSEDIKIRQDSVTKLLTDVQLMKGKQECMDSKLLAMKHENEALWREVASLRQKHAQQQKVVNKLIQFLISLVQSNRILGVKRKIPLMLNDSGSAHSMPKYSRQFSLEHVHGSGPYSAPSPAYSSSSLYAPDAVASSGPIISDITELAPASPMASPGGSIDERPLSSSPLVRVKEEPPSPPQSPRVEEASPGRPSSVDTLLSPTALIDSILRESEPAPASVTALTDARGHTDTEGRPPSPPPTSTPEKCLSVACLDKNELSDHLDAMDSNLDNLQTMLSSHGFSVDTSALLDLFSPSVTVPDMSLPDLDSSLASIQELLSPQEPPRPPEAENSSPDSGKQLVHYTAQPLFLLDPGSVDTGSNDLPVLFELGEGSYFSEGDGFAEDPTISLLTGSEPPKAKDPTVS
# CRX, sequence (O43186 whole entry): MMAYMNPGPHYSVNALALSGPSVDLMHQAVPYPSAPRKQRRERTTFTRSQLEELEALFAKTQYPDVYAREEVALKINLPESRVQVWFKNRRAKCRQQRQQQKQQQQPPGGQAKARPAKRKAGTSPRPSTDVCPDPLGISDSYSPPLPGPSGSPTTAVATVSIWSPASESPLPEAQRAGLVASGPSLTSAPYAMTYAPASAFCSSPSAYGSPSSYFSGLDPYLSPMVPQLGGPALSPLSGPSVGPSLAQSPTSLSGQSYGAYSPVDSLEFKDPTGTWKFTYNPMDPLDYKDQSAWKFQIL
# ELF4, sequence (Q99607 whole entry): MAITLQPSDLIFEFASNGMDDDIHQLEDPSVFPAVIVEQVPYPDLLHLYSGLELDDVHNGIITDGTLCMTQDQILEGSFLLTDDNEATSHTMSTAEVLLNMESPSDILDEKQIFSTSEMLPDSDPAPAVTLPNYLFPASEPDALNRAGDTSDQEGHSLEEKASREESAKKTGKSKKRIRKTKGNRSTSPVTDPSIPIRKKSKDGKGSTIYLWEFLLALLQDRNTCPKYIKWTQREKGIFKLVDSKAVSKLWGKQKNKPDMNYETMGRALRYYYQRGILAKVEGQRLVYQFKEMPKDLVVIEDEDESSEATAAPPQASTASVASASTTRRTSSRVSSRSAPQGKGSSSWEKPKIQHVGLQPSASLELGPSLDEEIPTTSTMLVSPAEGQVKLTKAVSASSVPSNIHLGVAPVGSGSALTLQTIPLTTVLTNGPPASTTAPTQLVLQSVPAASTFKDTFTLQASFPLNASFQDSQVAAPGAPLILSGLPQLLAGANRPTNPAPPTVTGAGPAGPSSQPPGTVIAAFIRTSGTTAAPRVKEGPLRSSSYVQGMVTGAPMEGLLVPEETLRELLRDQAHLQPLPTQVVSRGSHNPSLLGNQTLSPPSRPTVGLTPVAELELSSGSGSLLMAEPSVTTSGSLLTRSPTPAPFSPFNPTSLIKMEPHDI
# ETV1, sequence (P50549 whole entry): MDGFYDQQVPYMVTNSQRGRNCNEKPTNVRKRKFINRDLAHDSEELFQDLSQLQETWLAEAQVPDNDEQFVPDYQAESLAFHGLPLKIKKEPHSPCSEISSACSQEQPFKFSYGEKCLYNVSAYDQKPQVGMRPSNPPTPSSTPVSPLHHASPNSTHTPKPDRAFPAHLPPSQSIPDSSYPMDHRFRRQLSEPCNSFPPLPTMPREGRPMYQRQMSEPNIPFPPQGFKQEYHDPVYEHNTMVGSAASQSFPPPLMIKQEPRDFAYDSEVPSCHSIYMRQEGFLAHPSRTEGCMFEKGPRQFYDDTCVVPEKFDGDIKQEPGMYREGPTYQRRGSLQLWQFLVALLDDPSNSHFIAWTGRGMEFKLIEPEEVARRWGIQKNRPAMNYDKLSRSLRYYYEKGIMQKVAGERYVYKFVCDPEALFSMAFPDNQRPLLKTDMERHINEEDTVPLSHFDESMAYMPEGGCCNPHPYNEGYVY
# ETV5, sequence (P41161 whole entry): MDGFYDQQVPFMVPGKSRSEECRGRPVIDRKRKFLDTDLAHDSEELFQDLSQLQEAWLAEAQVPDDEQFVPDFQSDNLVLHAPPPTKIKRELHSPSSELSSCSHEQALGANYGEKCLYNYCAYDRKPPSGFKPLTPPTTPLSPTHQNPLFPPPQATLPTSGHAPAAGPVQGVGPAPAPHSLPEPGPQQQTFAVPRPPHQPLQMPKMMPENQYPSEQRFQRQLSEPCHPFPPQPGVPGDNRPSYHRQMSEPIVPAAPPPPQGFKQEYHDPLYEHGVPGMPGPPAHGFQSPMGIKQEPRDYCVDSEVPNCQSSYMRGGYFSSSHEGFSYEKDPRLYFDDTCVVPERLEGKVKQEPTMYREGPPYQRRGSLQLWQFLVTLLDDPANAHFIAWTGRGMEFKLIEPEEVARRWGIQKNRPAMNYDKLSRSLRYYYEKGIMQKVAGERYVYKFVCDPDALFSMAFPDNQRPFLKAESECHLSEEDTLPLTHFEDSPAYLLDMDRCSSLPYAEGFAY
# ETV6, sequence (P41212 whole entry): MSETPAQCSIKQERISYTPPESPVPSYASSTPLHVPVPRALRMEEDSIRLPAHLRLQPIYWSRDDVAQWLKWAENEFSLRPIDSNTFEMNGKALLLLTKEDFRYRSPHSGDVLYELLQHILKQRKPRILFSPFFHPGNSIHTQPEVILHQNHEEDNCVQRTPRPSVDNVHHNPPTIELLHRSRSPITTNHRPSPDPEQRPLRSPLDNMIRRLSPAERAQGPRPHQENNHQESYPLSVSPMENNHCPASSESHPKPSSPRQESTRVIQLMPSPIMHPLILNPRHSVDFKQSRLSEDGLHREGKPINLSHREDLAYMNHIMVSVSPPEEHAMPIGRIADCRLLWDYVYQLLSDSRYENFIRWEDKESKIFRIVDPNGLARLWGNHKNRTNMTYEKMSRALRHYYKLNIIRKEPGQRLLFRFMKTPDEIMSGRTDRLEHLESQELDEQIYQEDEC
sequence,measurement,setting,value
CCCTCC,binding signal,FEV,"1.51 fold enrichment (6-mer frequency, TF over GST control)"
same,binding signal,ETV5,"1.48 fold enrichment (6-mer frequency, TF over GST control)"
same,binding signal,HSF1,"1.22 fold enrichment (6-mer frequency, TF over GST control)"
same,binding signal,SPIC,"1.73 fold enrichment (6-mer frequency, TF over GST control)"
same,binding signal,ELF4,"1.58 fold enrichment (6-mer frequency, TF over GST control)"
same,binding signal,ELK4,"1.38 fold enrichment (6-mer frequency, TF over GST control)"
same,binding signal,ETV2,"1.32 fold enrichment (6-mer frequency, TF over GST control)"
same,binding signal,ELF3,"1.27 fold enrichment (6-mer frequency, TF over GST control)"
same,binding signal,CRX,"1.19 fold enrichment (6-mer frequency, TF over GST control)"
same,binding signal,ETV1,"1.45 fold enrichment (6-mer frequency, TF over GST control)"
same,binding signal,ERF,"1.58 fold enrichment (6-mer frequency, TF over GST control)"
same,binding signal,ETV3L,"1.31 fold enrichment (6-mer frequency, TF over GST control)"
same,binding signal,ETS2,"1.51 fold enrichment (6-mer frequency, TF over GST control)"
same,binding signal,SPDEF,"1.36 fold enrichment (6-mer frequency, TF over GST control)"
same,binding signal,ETV7,"1.37 fold enrichment (6-mer frequency, TF over GST control)"
same,binding signal,ELF5,"1.34 fold enrichment (6-mer frequency, TF over GST control)"
same,binding signal,ETV3,"1.39 fold enrichment (6-mer frequency, TF over GST control)"
same,binding signal,ETV6,"1.4 fold enrichment (6-mer frequency, TF over GST control)"
